Data on three compounds can be found in PubChem BioAssay.

The nature of assay [1]: binders of probe aFSTL3 on microarray, primary screen, stem cell growth factor project, biochemical, small-molecule microarray, fluorescence 635/667 (AID 1064).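 Note: measures binding of the biotinylated anti-FSTL3 antibody to printed compounds.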 Particulars: higher = more signal.
A short description of assay [2]: binders from COS7 lysate, DM2A8 probe, primary screen, torsin A project, cell lysate, small-molecule microarray, fluorescence 635/667 (AID 1065). Particulars: higher = more signal, COS7 lysate expressing mutant human TOR1A.
A short description of assay [3]: binders of probe aFGF2 on microarray, primary screen, stem cell growth factor project, biochemical, small-molecule microarray, fluorescence 635/667 (AID 1067).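 Note: measures binding of biotinylated aFGF2 protein to printed compounds on slides; z-score merges feature fluorescence and signal-to-noise across triplicate slides.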 As to conditions: higher = more signal.
Assay [4] is described as follows: binders of probe aFGF10 on microarray, primary screen, stem cell growth factor project, biochemical, small-molecule microarray, fluorescence 635/667 (AID 1071).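 Note: score merges 667 nm spot intensity and signal to noise from triplicate slides.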 Particulars: higher = more signal.
Assay [5] deals with Neurogenic locus notch homolog protein 2 (Homo sapiens) (UniProt Q04721). Nature of the assay: Notch2 binders on small-molecule microarrays, primary screen, biochemical, small-molecule microarray, 635 nm fluorescence, stem cell growth factors (AID 1073). As to conditions: Notch2 binding, higher = more signal.
For assay [6], the target named is Pro-neuregulin-1, membrane-bound isoform (Homo sapiens) (UniProt Q02297). The assay can be described thus: NRG1 binders on small-molecule microarrays, primary screen, psychiatric disease protein project, biochemical, small-molecule microarray, fluorescence 635/667 (AID 1075).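 Note: score combines 667 nm spot fluorescence with signal to noise.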 As to conditions: NRG1 binding, 635 nm fluorescence, higher = more signal.
For assay [7], the system named is Neuregulin-1 EGF-like domain. Nature of the assay: binders of neuregulin-1 EGF-like domain, primary screen, biochemical, small-molecule microarray, 635 nm fluorescence (AID 1081).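 Note: binding of the protein to compounds printed on small-molecule microarray slides.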 Particulars: small-molecule microarray binding, higher = more signal.
A short description of assay [8]: FRG1 promoter luciferase signal modulators, primary screen, FRG1 inhibition for FSHD, cell-based, C2C12 myotubes, firefly/Renilla luciferase, luminescence (AID 1084). Particulars: higher = more signal, called active from +8 up or from −8 down.
A short description of assay [9]: binders of probe aFST on microarray, primary screen, stem cell growth factor project, biochemical, small-molecule microarray, fluorescence 635/667 (AID 1086).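 Note: score merges 667 nm fluorescence with signal-to-noise of each printed compound spot.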 Particulars: higher = more signal.
A short description of assay [10]: binders of probe aHhip on microarray, primary screen, stem cell growth factor project, biochemical, small-molecule microarray, fluorescence 635/667 (AID 1087).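 Note: score merges spot fluorescence at 667nm with spot signal to noise ratio.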 As to conditions: higher = more signal.
Assay [11] deals with PRMT1 (protein arginine N-methyltransferase 1). Nature of the assay: PRMT1 binders on small-molecule microarrays, primary screen, biochemical, small-molecule microarray, 635 nm fluorescence (AID 1088).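 Note: binding of Prmt1 protein to compounds spotted on small-molecule microarray slides.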 Particulars: small-molecule microarray binding, higher = more signal.
Assay [12] is described as follows: yeast growth modulation, basal conditions, primary screen, YJM789 clinical isolate, OD600, 24 h (AID 1089).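 Note: growth of clinical yeast isolate S. cerevisiae YJM 789 seeded 1000 cells per well; test concentration not given here.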 As to conditions: S. cerevisiae YJM789 growth, higher = more signal, called active from +8 up or from −8 down.
A short description of assay [13]: fission yeast growth modulation, primary screen, strain 972, OD600, 24 h, no modulator (AID 1090).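 Note: basal condition with compound alone and no growth modifier present; test concentration not given here.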 As to conditions: S. pombe 972 growth, higher = more signal, called active from +8 up or from −8 down.
Assay [14] can be described thus: S. cerevisiae growth modulation with rapamycin, primary screen, strain BY4716, OD600, 96 h (AID 1091). Note: test concentration not given here. As to conditions: higher = more signal, called active from +8 up or from −8 down.
In assay [15] the target is Torsin-1A-interacting protein 2 (Homo sapiens) (UniProt Q8NFQ8). Nature of the assay: LULL1 binders on small-molecule microarray, primary screen, cell lysate, human LULL1 lysate, 635/667 nm fluorescence (AID 1092).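 Note: probe is lysate of COS7 cells overexpressing human LULL1; score merges per-feature 667 nm fluorescence with signal-to-noise.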 As to conditions: hLULL1 lysate binding, 635 nm fluorescence, higher = more signal.
Assay [16] in a line: E. coli growth modulation, two-sided OD650, primary screen, E. coli filamentation project, strain DRC41, 24 h (AID 1093).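 Note: MC1000 strain lacking acrAB efflux and sulA so SOS filamentation is blocked; test concentration not given here.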 As to conditions: OD650, 24 h, higher = more signal, called active from +8 up or from −8 down.
A short description of assay [17]: small-molecule microarray binders of probe aLefty2, primary screen, biochemical, biotinylated probe, 635/667 nm fluorescence (AID 1094).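 Note: score merges spot fluorescence near 667 nm with spot signal-to-noise ratio.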 As to conditions: higher = more signal.
The test system of assay [18] is Noggin (protein binding on small-molecule microarray). The assay can be described thus: Noggin binders on small-molecule microarray, primary screen, biochemical, 635/667 nm fluorescence (AID 1095).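 Note: score merges 667 nm feature fluorescence with signal to noise over triplicate slides.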 As to conditions: 635 nm fluorescence, higher = more signal.
In assay [19] the target is Neurogenic locus notch homolog protein 3 (Homo sapiens) (UniProt Q9UM47). Nature of the assay: NOTCH3 binders on small-molecule microarray, primary screen, biochemical, 635/667 nm fluorescence (AID 1096). As to conditions: NOTCH3 binding, 635 nm fluorescence, higher = more signal.
A short description of assay [20]: small-molecule microarray binders of probe aEGFR, primary screen, biochemical, biotinylated probe, 635/667 nm fluorescence (AID 1097).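 Note: probe is a biotinylated anti-EGFR antibody binding compounds printed on slides; score combines fluorescence near 667 nm and signal to noise of each spot.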 As to conditions: higher = more signal.

Calls of active or inactive are those of the source.

Sequence of Torsin-1A-interacting protein 2 (Homo sapiens) (Q8NFQ8 whole entry, looked up): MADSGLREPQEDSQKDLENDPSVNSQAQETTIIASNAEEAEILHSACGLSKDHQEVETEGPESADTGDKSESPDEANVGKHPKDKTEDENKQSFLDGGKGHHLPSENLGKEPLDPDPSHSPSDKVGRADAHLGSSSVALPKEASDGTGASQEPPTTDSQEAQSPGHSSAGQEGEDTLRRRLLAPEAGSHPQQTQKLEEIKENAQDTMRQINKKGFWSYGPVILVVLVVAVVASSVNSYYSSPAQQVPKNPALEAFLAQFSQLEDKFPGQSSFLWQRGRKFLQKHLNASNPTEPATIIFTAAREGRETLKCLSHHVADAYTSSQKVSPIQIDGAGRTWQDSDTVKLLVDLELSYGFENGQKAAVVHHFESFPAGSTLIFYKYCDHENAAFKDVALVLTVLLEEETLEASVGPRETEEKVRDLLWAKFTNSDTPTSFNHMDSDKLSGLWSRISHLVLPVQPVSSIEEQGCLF
Sequence of Pro-neuregulin-1, membrane-bound isoform (Homo sapiens) (Q02297 whole entry, looked up, the tested form may be a part, canonical isoform): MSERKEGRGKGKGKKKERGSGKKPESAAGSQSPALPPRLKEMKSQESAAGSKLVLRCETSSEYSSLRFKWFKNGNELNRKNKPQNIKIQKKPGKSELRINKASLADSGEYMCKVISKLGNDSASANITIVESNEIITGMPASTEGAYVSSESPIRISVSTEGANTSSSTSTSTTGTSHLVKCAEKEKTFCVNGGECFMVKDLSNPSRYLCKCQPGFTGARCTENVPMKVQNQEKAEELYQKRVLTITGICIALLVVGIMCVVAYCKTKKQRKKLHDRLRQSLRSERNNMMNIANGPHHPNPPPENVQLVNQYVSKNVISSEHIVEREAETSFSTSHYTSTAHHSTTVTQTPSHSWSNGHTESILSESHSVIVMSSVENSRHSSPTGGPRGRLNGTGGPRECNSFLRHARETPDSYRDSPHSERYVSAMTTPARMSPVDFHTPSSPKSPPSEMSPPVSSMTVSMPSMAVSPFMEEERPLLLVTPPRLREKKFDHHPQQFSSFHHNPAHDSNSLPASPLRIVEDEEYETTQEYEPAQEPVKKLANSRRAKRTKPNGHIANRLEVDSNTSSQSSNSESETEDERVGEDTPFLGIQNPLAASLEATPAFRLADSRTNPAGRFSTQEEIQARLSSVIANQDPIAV
Sequence of Neurogenic locus notch homolog protein 3 (Homo sapiens) (Q9UM47 whole entry, looked up): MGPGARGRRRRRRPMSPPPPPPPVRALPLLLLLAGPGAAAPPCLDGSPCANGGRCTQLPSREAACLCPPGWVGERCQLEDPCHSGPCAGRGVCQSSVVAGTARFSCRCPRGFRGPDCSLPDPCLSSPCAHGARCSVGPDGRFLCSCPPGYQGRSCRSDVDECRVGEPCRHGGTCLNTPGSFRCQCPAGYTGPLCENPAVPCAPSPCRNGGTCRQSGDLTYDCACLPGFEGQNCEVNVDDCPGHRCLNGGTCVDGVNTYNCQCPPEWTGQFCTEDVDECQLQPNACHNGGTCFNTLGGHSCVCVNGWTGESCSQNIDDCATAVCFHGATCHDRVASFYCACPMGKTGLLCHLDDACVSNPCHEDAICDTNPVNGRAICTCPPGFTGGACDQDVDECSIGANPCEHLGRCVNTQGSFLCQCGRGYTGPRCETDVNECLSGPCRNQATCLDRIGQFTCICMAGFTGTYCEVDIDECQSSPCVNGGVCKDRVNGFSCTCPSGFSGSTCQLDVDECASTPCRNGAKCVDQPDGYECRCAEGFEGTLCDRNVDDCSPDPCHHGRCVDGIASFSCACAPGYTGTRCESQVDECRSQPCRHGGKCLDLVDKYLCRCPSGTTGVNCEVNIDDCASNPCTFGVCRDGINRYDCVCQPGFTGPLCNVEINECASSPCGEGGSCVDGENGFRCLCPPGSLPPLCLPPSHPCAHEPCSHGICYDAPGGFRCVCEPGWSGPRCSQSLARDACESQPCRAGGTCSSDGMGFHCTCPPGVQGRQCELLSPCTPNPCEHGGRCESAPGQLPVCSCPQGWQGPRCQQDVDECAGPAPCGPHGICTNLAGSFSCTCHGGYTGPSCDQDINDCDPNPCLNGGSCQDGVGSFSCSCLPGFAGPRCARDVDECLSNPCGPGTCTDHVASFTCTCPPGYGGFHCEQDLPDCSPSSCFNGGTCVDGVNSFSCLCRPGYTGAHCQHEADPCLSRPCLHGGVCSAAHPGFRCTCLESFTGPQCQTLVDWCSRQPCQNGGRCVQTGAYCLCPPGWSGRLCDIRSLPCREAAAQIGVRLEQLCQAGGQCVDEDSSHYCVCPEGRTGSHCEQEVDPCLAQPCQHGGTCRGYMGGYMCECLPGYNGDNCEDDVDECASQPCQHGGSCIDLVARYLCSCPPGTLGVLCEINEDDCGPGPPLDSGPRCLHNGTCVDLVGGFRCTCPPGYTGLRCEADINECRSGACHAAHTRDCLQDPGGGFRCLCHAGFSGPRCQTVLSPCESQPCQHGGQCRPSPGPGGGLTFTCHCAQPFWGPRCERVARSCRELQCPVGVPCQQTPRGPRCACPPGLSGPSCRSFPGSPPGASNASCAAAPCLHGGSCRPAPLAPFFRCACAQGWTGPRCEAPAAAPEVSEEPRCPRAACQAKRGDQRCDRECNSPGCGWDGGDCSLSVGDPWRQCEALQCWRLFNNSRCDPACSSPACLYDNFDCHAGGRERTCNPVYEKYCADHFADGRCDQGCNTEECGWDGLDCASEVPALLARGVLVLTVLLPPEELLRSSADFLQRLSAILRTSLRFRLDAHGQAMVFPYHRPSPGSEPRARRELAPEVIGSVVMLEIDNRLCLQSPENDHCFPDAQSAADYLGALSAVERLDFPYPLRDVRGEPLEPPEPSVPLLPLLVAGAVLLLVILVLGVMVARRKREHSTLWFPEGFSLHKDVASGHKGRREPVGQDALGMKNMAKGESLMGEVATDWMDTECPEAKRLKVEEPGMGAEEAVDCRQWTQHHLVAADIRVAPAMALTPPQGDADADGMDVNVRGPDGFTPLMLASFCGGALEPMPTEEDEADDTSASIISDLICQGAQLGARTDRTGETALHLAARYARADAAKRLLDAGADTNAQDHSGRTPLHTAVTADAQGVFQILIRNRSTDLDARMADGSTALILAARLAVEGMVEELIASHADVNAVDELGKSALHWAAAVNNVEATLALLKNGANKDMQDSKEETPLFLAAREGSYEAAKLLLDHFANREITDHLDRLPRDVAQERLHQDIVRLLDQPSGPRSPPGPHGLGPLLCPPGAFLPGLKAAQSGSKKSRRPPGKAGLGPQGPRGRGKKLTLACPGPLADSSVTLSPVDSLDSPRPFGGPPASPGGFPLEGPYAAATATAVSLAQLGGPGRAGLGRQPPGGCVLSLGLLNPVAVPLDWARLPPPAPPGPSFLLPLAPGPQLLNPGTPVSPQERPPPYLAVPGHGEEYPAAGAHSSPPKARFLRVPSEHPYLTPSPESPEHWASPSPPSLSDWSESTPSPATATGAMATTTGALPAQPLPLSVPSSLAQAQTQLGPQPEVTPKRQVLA

Turning to `C=C(COC)/C(=C/C[C@@H](OC(C)=O)c1ccccc1OCCO)c1cnc2ccccc2c1`, the composite z-score in assay [1] was -0.0428; in assay [2], 1.58; in [3], -0.0695; in [4], 0.339; in assay [5], 1.03; in assay [6], 1.23. The composite z-score in [7] is 1.13; in assay [9] it was 0.278; in [10], -0.169; in assay [11], 1.56; in assay [15], 0.895; in assay [17] it was -0.154. Further, the results for the composite z-score in assay [18], in assay [19] and in assay [20] were 1.64, 1.09 and -0.0828, respectively. In addition, the z-score in [8] was -0.305 (inactive); in [12], 0.27 (inactive); in assay [13], -0.614 (inactive); in assay [14], -0.112 (inactive); in assay [16], 0.359 (inactive).
Consider `CCOC(=O)c1cn(C[C@H](Cc2ccccc2)NC(=O)N[C@H](CO)CCc2oc(C(C)=O)c(C(=O)OC)c2C(=O)OC)nn1`, for which the composite z-score was -0.562 in assay [1]; -0.0438 in [2]; -0.101 in assay [3]; 1.09 in [4]; 1.47 in assay [5]; 0.553 in assay [6]. Also, the composite z-score was 1.39 in assay [7]; 0.863 in assay [9]; -0.0383 in assay [10]; 1.54 in assay [11]; 1.36 in assay [15]; -0.0615 in assay [17]. Besides, the composite z-score in assay [18] came to 1.15; in [19], 1.08; in assay [20], 0.272. Further, the z-score in assay [8] is 0.872 (inactive); in [12], 0.511 (inactive); in [13], -0.342 (inactive); in assay [14], 0.018 (inactive); in assay [16], -0.616 (inactive).
As to `COC(=O)C(CC#Cc1ccc2c(c1)[C@]1(C(=O)N2)[C@H](c2ccc(OCCO)cc2)N2[C@H](c3ccccc3)[C@H](c3ccccc3)OC(=O)[C@H]2[C@@H]1C(=O)N1CCCCCCC1)C(=O)OC`, the composite z-score in [1] worked out at 3.41; in [2] it was 1.91; in [3] it was 0.826; in assay [4] it was 1.21; in [5] it was 1.14; in [6], 1.93. In addition, the composite z-score amounted to 1.27 in [7]; 3.21 in [9]; 1.45 in assay [10]; 1.54 in [11]; 3.95 in assay [15]; 1.54 in assay [17]. Also, the results for the composite z-score in assay [18], in assay [19] and in [20] were 1.84, 1.03 and 1.17, respectively. In addition, the z-score in assay [8] was -0.378 (inactive); in assay [12], 1.37 (inactive); in [13], 0.736 (inactive); in assay [14], 2.56 (inactive); in assay [16] it was -0.611 (inactive).
